Bioassay records (PubChem)
KAT2A inh = GCN5L2 (KAT2A) acetyltransferase inhibition. Potency, µM (titrated, usually from 58.9 µM), hits mostly inhibitors. GCN5L2 HAT assay, ThioGlo1 CoA-SH fluorescence. AID 504327. 390,000 tested, 0.21% active
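Preincubate 20nM GCN5L2 with compound 15 min, RT → add 50uM ThioGlo1 + 75uM H3(1-25) + 70uM acetyl-CoA → read fluorescence 0 and 20 min. Primary qHTS; fluorescent artifacts likely.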
VDR inhibitor = vitamin D3 receptor (human) inhibition | P11473 | VDR-SRC2-3 peptide fluorescence polarization, 2 h | Potency, µM, usual class: inhibitors | 400,000 tested, 0.93% active | AID 504847
Target sequence (P11473 whole entry, looked up): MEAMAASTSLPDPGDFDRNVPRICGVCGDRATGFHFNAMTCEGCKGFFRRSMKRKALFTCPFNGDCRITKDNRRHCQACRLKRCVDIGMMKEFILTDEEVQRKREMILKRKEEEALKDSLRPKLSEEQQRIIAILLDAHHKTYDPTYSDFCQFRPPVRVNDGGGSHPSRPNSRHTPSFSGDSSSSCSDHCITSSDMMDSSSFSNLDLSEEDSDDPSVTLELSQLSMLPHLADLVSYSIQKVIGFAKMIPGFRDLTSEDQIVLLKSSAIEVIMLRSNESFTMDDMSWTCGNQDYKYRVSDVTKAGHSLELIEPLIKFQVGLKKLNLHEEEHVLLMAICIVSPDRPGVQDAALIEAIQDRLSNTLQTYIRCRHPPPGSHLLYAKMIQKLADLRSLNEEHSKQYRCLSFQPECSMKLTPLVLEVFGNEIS
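Inhibition of the VDR/SRC2-3 peptide interaction is quantified by fluorescence polarization. Compounds (23 nl, pintool) incubate with the reagents for 2 hours at ambient room temperature.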
PLK1 PBD block = blocks phosphopeptide binding to human PLK1 polo-box domain; Plk1 PBD binding of FITC phosphopeptide, fluorescence polarization; 360,000 tested, 2.8% active; P53350; Potency, µM, usual class: inhibitors; also: series mostly up to about 57 µM; nearly all actives have a fitted effect of over 65% in size
ALOX12 inh = inhibitors of human 12S-lipoxygenase ALOX12 | 580,000 tested, 1.1% active | Potency, µM (highest dose often 108 µM), usual class: inhibitors | AID 1671190 | P18054 | purified 12hLO, xylenol orange hydroperoxide absorbance
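Hydroperoxide product was detected by ferrous iron/xylenol orange as the 573 to 405 nm absorbance ratio. Arachidonic acid at 40 uM (final) was turned over for 30 min at room temperature by 150 nM human 12hLO, pH 7.0 Hepes buffer, after 15 min compound preincubation.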
Numbers stand for hits; n = inactive; u = inconclusive; x = no result shown; ! = a repeat was not active; [ ] = remark or other dose. Most compounds without a hit are left out; they make up all but 3% or so of the library. Calls follow the shape of the dose curve; as a rule, active = well fitted curve in the direction sought with a large enough effect; inconclusive = small, poorly fitted or top-dose-only effect, or another doubt; inactive = no such curve, though single readings can be large; an effect the other way counts as inactive or inconclusive.

SMILES	KAT2A inh	VDR inhibitor	PLK1 PBD block	ALOX12 inh
CCc1cccc(CC)c1NC(=S)NC(C)c1ccccc1 (stereo not given)	n	n	n	40µM
O=C1NC(=O)C(=Cc2ccc(Cl)cc2Cl)S1	x	u	u	39.8µM
Cc1nc2c3c(C)c(C)n(Cc4ccncc4)c3ncn2n1	x	x	x	n
CN(C)c1ccc(CN[C@H]2[C@H](O)[C@@H](N(C)CCc3ccccn3)[C@@H]3OC[C@H]2O3)cc1	x	x	x	n
CC(C)[C@H]1CN=C2N(C[C@H](C)NC(=O)CCC3CCCCC3)[C@H](Cc3ccc(O)cc3)CN21	n	n	13µM	u
C=CCn1c(C)cc(C(=O)CSc2nc3ccccc3c(=O)[nH]2)c1C	n	n	12µM	u
COc1ccc(N(C(C)C(=O)NN=C2CCCCCCC2)S(C)(=O)=O)cc1 (stereo not given)	n	n	27µM	n
C=CCSc1nc2c(c(=O)[nH]c(=O)n2C)n1CC	n	n	24µM	u
Clc1cccc(/C=N/Nc2ccc(Cl)c(Cl)c2)c1	x	x	x	5.6µM
O=C(Cc1cc(Cl)c2c(c1)OCCO2)NC1CCN(C2CC2)CC1	x	x	x	n
S=C(Nc1ccc(Cl)cc1Cl)Nn1cnnc1	n	u	6.7µM	u
COc1ccc(OC)c(C2CCCN2C(=O)CSc2n[nH]c(-c3ccccc3)n2)c1 (stereo not given)	x	x	x	n
COc1ccc(C(=O)/C(=C\c2ccc(Cl)cc2)c2nc3ccccc3o2)cc1	x	x	x	n
O=C(O)CSc1c2ccccc2cc2ccccc12	n	70.8µM	26.7µM	u
Cc1ccc(NC(=S)N2CCN(C)CC2)c(C)c1	n	n	n	n
Cn1c(-c2ccc(C=O)s2)nc2c3ccccc3c3ccccc3c21	u	n	27µM	n
O=C(N[C@@H](Cc1c[nH]c2ccccc12)C(=O)O)c1ccc(Cl)cc1	n	n	n	n
COc1cc(/C=C2\SC(c3ccccc3)=NC2=O)cc(Cl)c1O	n	u	10.6µM	8.91µM
Cc1nn(-c2ncnc3nc[nH]c23)c2c1C(c1ccc(F)cc1Cl)CC(=O)N2 (stereo not given)	x	x	x	n
O=C(Cn1nnc2ccccc2c1=O)N[C@@H](Cc1c[nH]c2ccccc12)C(=O)O	n	n	n	n
O=C(c1ccc2c(c1)OCO2)N1CCC2(CC1)NC(=O)N(c1ccccc1Cl)N2	x	x	x	2µM
CCOc1ccc(-c2nc(CNC(=O)NC3CCCC3)c(C)o2)cc1	x	x	x	n
CN(C)c1ccc2cc(S(=O)(=O)O)cc(O)c2c1	x	50µM	u	u
Cc1ccc(N2C(=O)[C@@H]3[C@H](C2=O)[C@H]2C=CC=NN2[C@@H]3C(=O)Nc2ccc(Cl)cc2)cc1	n	n	u	10µM
Cc1ccccc1C1CCCN1CC(=O)N(CCC#N)c1ccccc1F (stereo not given)	x	x	x	n
SMILES	KAT2A inh	VDR inhibitor	PLK1 PBD block	ALOX12 inh
COc1ccc(C(=O)c2ncc(C(F)(F)F)cc2Cl)cc1	n	u	24µM	n
CC1=C[C@@H](CN)[C@H](C(C)C)C[C@H]1Cc1nc2ccc(C)cc2[nH]1	x	x	x	n
CC(=O)Nc1ccc(NC(=O)c2nc(S(=O)(=O)Cc3ccccc3)ncc2Cl)cc1	n	n	16.8µM	n
COc1ccccc1N1C(=O)CC(Sc2n[nH]c(-c3cccc(C)c3)n2)C1=O (stereo not given)	n	n	13µM	u
Cc1cc(Br)ccc1NCC(=O)N(C1CCCCC1)C1CCS(=O)(=O)C1 (stereo not given)	x	x	x	n
COC(=O)[C@@H]1Cc2ncn(C)c2CN1S(=O)(=O)c1ccc(OC)cc1	x	x	x	32µM
O=C(NC(Cc1c[nH]c2ccccc12)C(=O)O)OCC1c2ccccc2-c2ccccc21 (stereo not given)	x	x	n	35µM
Cc1ccc(S(=O)(=O)/N=C(/Nc2ccc([N+](=O)[O-])cc2[N+](=O)[O-])c2ccccc2)cc1	n	n	n	u
COc1ccc(N2C(=O)c3cc4ccccc4cc3C2=O)cc1	n	u	27µM	n
Cc1ccc(S(=O)(=O)ON2C(=O)c3ccccc3C2=O)c(C)c1	n	18µM	7.5µM	u
Cc1[nH]c2ccccc2c1C(c1ccccn1)N1CCC(C(N)=O)CC1 (stereo not given)	n	u	6.7µM	u
CCc1ccccc1N(CC(=O)N/N=C/c1ccc(OC(=O)OC)c(OC)c1)S(C)(=O)=O	u	n	24µM	n
CCN(CC)c1ccc(/C=N/Nc2ccccc2)c(O)c1	n	79.4µM	u	x
CC(NC(=S)NC(=O)c1cccs1)c1ccccc1 (stereo not given)	n	u	n	25µM
Cc1nc(NC(=O)C(C)(C)C)ccc1I	x	x	x	n
CC(C)NC(=O)Cn1cccc1-c1nc(-c2ccc(Cl)cc2)no1	x	x	x	n
COc1cc(C(=O)NC(=S)Nc2ccc(Cl)cn2)cc(OC)c1OC	n	u	23.8µM	n
CC(C)CC(NC(=O)C(C)NC(=O)OCc1ccccc1)c1ccccc1 (stereo not given)	x	x	x	n
O=C(NCCc1ccc(Cl)cc1)Nc1ccc(F)cc1	n	n	23.8µM	n
CC[C@@]1(C(=O)OC)N[C@H](CN(C)C(=O)c2ccccc2)[C@@H]2C(=O)N(C)C(=O)[C@@H]21	n	n	n	n
Cc1cc(Cl)c(NC(=O)c2cccc(NC(=O)C(C)(C)C)c2)c2cccnc12	x	x	x	n
CC(C)C(NC(=O)C(c1ccccc1)c1ccccc1)C(=O)O (stereo not given)	x	x	x	n
CCOc1ccccc1/C=C/c1nc2ccccc2[nH]c1=O	n	u	3.8µM	u
CC[N+]1(C)CCC(O)(/C=C/c2ccccc2)C(C(=O)/C=C/c2ccccc2)C1 (stereo not given)	x	50µM	u	n
CC(C)N(C(=O)COC(=O)c1cncc(Br)c1)C(C)C	n	u	21µM	n
SMILES	KAT2A inh	VDR inhibitor	PLK1 PBD block	ALOX12 inh
COCCN1C(=O)CC[C@]2(C(=O)NCc3cccc(OC)c3OC)CCCC[C@@H]12	x	x	x	n
O=C(CC(=O)Nc1ccc(Br)cc1)Nc1ccc(Br)cc1	n	n	n	n
N[C@@H]1C(O)OC(CO)C(O)C1O (stereo not given in full)	n	n	x	x
Cc1cccc(N/N=C(/c2ccccc2)c2ccc(F)cc2)c1C	x	x	x	5µM
Clc1cc(Cl)c2nc(N3CCCC3)sc2c1	x	n	n	u
CN1C(=O)/C(=N/OC(=O)c2ccccc2)c2ccccc21	n	n	12µM	n
CC(C)(C)OC(=O)N[C@@H](Cc1c[nH]c2ccccc12)C(=O)O	n	n	x	x
Cc1cc(C)cc(-n2cccc2/C=C2/C(=N)N3C(=NC2=O)SN=C3S(C)(=O)=O)c1	u	u	n	u
O=C(NC1CCCCC1)C(=S)N1CCOCC1	n	n	24µM	n
Cc1ccc2c(=O)cc(C(=O)N(Cc3ccccc3)Cc3ccco3)oc2c1C	x	x	x	35µM
CC1Sc2ccc(S(=O)(=O)CCC(=O)N3CCc4ccccc43)cc2NC1=O (stereo not given)	n	n	30µM	n
CCOc1cc(/C=N/O)ccc1OCc1ccc(F)cc1	n	50µM	24µM	n
c1ccc(CN(Cc2ccco2)C(c2ccncc2)c2nnnn2C2CCCC2)cc1 (stereo not given)	n	28µM	u	u
CCCCCCCCCC(=O)OCC	x	x	x	n
CC(C)(O)C#Cc1ccc(C(=O)NCc2ccccc2)cc1	x	x	x	n
